Test results reported in PubChem BioAssay (NCI).
This is part of a sample that, as a whole, favours compounds with a hit. Of some 83,000 tested, about 20% had one in any assay.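 For each line, cells grew in 96-well plates with the test compound present at a single concentration for 48 hours.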 A number with no mark means an inactive call. The source made the active and inactive calls. Rule for the calls: active = growth percent below 10; inactive = the rest.

How the values were obtained:
Assay in all cases: NCI-60 one-dose screen, 48 h (100 = growth as untreated, 0 = no growth, -100 = all killed)
Conditions in all cases: 10 µM unless noted
NCI-H23 lung = tested on: NCI-H23 lung
NCI-H226 lung = tested on: NCI-H226 lung
NCI-H322M lung = tested on: NCI-H322M lung
HOP-62 NSCLC = tested on: HOP-62 NSCLC
NCI-H460 lung = tested on: NCI-H460 lung
NCI-H522 lung = tested on: NCI-H522 lung
A549/ATCC NSCLC = tested on: A549/ATCC NSCLC
786-0 renal = tested on: 786-0 renal
COLO 205 colon = tested on: COLO 205 colon
DU-145 prostate = tested on: DU-145 prostate
K-562 leukemia = tested on: K-562 leukemia
MALME-3M melanoma = tested on: MALME-3M melanoma
MDA-MB-231 breast = tested on: MDA-MB-231 breast
RXF 393 renal = tested on: RXF 393 renal
SF-268 CNS = tested on: SF-268 CNS
SF-295 CNS = tested on: SF-295 CNS
SF-539 CNS = tested on: SF-539 CNS
UACC-257 melanoma = tested on: UACC-257 melanoma
M14 melanoma = tested on: M14 melanoma

Compound	growth (NCI-H23 lung)	growth (NCI-H226 lung)	growth (NCI-H322M lung)	growth (HOP-62 NSCLC) [%]	growth (NCI-H460 lung)	growth (NCI-H522 lung)	growth (A549/ATCC NSCLC)	growth (786-0 renal)	growth (COLO 205 colon)	growth (DU-145 prostate)	growth (K-562 leukemia)	growth (MALME-3M melanoma)	growth (MDA-MB-231 breast)	growth (RXF 393 renal)	growth (SF-268 CNS)	growth (SF-295 CNS) [%]	growth (SF-539 CNS)	growth (UACC-257 melanoma)	growth (M14 melanoma)
COc1ccc(-c2cc(C(=O)Nc3ccc(Br)cc3)nc3[nH]c(=O)sc23)cc1	23.6%	63.4%	46.8%	72.7	28.8%	-9.13% (active)	20.3%	57.2%	42.3%	54.9%	27%	25%	84.8%	65.1%	51.6%	53.2	43.6%	16.4%	44.4%
CC(C)(C)OC[C@@H]1N=C(c2ccc(Br)cc2)Nc2nc3ccccn3c2C1=O	71.5%	78.1%	84.8%	54.5	41.3%	33.4%	51.6%	94.2%	62.7%	82.7%	25.3%	51.5%	61.5%	61.6%	74.3%	30.9	75.7%	62.3%	46.4%
NS(=O)(=O)c1ccc(CCn2c(SCC(=O)N/N=C/c3ccccc3O)nc3ccccc3c2=O)cc1	65.4%	51.1%	77.5%	44.4	23.1%	8.06% (active)	53.9%	41.7%	49.9%	42.7%	9.2% (active)	62.3%	63.4%	46.7%	55.8%	39.7	25.6%	55.6%	41.5%
CC(C)CC1NC(=O)C(CC(C)C)N(CO)C1=O (configuration not stated)	104%	91.3%	95%	107	116%	90.4%	102%	102%	111%	119%	97.1%	101%	97.1%	111%	112%	120	111%	102%	101%
CC(C)c1ccc(-c2cnc3nonc3n2)cc1	56.2%	77.5%	65.8%	57.7	70.5%	20%	53.2%	10.6%	38.1%	30.9%	6.39% (active)	61.2%	38.5%	37.7%	62.4%	48.9	14.5%	52%	7.59% (active)
COc1cccc(/C(C)=N/NC(=O)CSc2nc3ccccc3c(=O)n2CCc2ccc(S(N)(=O)=O)cc2)c1	31.6%	89.1%	58.2%	35	-53.2% (active)	42.2%	15.6%	-26.9% (active)	42.9%	18.4%	32%	-15.2% (active)	-25.5% (active)	57.9%	36.1%	44	-18.1% (active)	45.2%	27.3%
COc1cc(C)c(Cl)cc1C1=NN(c2ccc(S(N)(=O)=O)cc2)C(/C=C/c2ccccc2)C1 (configuration not stated)	50.5%	31.9%	107%	59.7	26.8%	27%	34%	63.4%	38.3%	82.6%	23.1%	85.6%	88.4%	58%	70.2%	63.7	103%	83.4%	72.2%
C=C[C@H]1CCC/C=C/[C@@H]2C[C@H](O)C[C@H]2[C@H](O)/C=C/C(=O)O1	-19.1% (active)	3.22% (active)	-7.72% (active)	33.3	7.05% (active)	-37.8% (active)	8.51% (active)	-53.5% (active)	-83.1% (active)	5.86% (active)	9.93% (active)	-46.4% (active)	-74% (active)	-15.2% (active)	7.6% (active)	17.2	35.2%	4.69% (active)	-10.6% (active)
